± gives the standard deviation.
How the values were obtained:
Conditions in all cases: modulator concentration 10 µM
[1] = system: RAW-Dual (murine macrophage reporter line); assay: NF-kB reporter (SEAP) activity fold change vs agonist alone; higher = enhanced NF-kB activity
Summary of the method: (§1)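 RAW-Dual murine macrophage reporter cells were seeded at 50 000 per well in 384-well plates and pre-incubated 1 hour at 37 °C with compound pin-transferred to 10 μM final. After 1 hour, a PRR agonist was added and cells incubated overnight. Supernatant NF-κB (SEAP, QUANTI-Blue, 620 nm absorbance) and IRF (Lucia luciferase, QUANTI-Luc, luminescence) signals were divided by the mean agonist-only control on the same plate to give fold change. Two replicate plates were averaged, with errors by propagation.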

[2] = system: RAW-Dual (murine macrophage reporter line); assay: IRF reporter (Lucia luciferase) activity fold change vs agonist alone; higher = enhanced IRF activity
Summary of the method: as §1

[3] = system: RAW-Dual (murine macrophage reporter line); assay: viability score (confluency relative to resting cells, overnight) (fraction); higher = more viable, active = viable (0.7 or more)
Summary of the method: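 RAW-Dual macrophages in 384-well plates were incubated overnight with compound, final concentration 10 μM. Confluency images from IncuCyte were processed in IncuCyte software into two masks covering all imaged wells. The viability score is each well's confluency relative to resting cells, and a compound met the cutoff when both masks exceeded 70% of resting cells.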

[4] = agonist: CpG ODN 1826 0.5 ug/mL

Row | Compound | NF-kB reporter [1, 4] | NF-kB reporter ([1]; agonist: LPS 0.1 ug/mL) | NF-kB reporter ([1]; agonist: MPLA […]) | IRF reporter ([2]; agonist: 3'3'-cGAMP 10 ug/mL) | IRF reporter ([2]; agonist: LPS 0.1 ug/mL) | IRF reporter ([2]; agonist: MPLA […]) | viability score [3]
1 | CC1CCN(c2ccc(-c3ccc(NC(=O)c4ccc5ncsc5c4)cc3)nn2)CC1 | 0.914 ± 0.039 | 0.98 ± 0.078 | 1.02 ± 0.057 | 0.967 ± 0.045 | 1.09 ± 0.12 | 1.17 ± 0.23 | 0.986 (active)
2 | N#Cc1ccc(C(=O)Nc2nc(-c3cccs3)c(C(=O)C(F)(F)F)s2)cc1 | 0.789 ± 0.091 | 1.06 ± 0.13 | 1.09 ± 0.17 | 0.958 ± 0.03 | 1.36 ± 0.21 | 1.54 ± 0.27 | 1.03 (active)
3 | CNC(=O)[C@H](Cc1ccccc1)NC(=O)[C@H](CC(C)C)[C@H](CSc1cccs1)C(=O)NO | 1.23 ± 0.093 | 1.22 ± 0.13 | 1.01 ± 0.048 | 0.96 ± 0.15 | 1.05 ± 0.15 | 0.947 ± 0.28 | 0.999 (active)
4 | CCOC(=O)C1=C(C)NC(C)=C(C(=O)OC)C1c1ccco1 (centres undefined) | 1.03 ± 0.17 | 0.955 ± 0.1 | 1.03 ± 0.086 | 0.95 ± 0.037 | 1.14 ± 0.18 | 1.2 ± 0.25 | 1.01 (active)
5 | CCOCC(=O)Nc1nc2c(C(F)(F)F)cccc2s1 | 1.16 ± 0.067 | 0.964 ± 0.11 | 1.06 ± 0.052 | 0.969 ± 0.039 | 1.04 ± 0.048 | 1.03 ± 0.14 | 0.989 (active)
6 | CN(C)Cc1ccc(S(=O)(=O)n2ccc(/C=C/C(=O)NO)c2)cc1 | 0.517 ± 0.028 | 0.946 ± 0.11 | 1.25 ± 0.12 | 1.3 ± 0.12 | 1.49 ± 0.18 | 1.6 ± 0.36 | 0.334 (inactive)
7 | COC(=O)c1ccc(CSc2ccc3nnc(-c4cccc(F)c4)n3n2)o1 | 1 ± 0.08 | 1.18 ± 0.072 | 1.03 ± 0.062 | 0.966 ± 0.035 | 1.05 ± 0.082 | 0.968 ± 0.093 | 0.998 (active)
